# HP1b chromo inh: blocks HP1-beta chromodomain binding to methylated histone tails | P83916 | AlphaScreen HP1-beta / biotin-H3K9me3 peptide binding | Potency, µM (titrated, usually from 114 µM), without a hit: at the top dose activity change, negative = inhibition, actives largely listed as inhibitors | hit rate 0.56% among 390,000; note: nearly all actives have a fitted effect of over 70% in size
#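 Compound inhibition of the preformed complex between 50 nM HP1-beta and 50 nM biotinylated H3K9me3 peptide was read by AlphaScreen. Buffer was PBS pH 7.4 with 0.01% Tween-20. Incubations ran 30 min at room temperature, with 10 ug/mL donor/acceptor beads.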
# PLK1 PBD inh: PLK1 (human) polo-box domain binding inhibition; Plk1 PBD binding of FITC phosphopeptide, fluorescence polarization; Potency, µM, for inactives: max response, negative = inhibition, hits mostly inhibitors; hit rate 2.8% among 360,000; AID 720504; note: series mostly up to about 57 µM; % is set by controls: 0 for no effect and ±100 for the full control effect; nearly all actives have a fitted effect of over 65% in size
# Target sequence (P53350 whole entry, looked up, the tested form may be a part): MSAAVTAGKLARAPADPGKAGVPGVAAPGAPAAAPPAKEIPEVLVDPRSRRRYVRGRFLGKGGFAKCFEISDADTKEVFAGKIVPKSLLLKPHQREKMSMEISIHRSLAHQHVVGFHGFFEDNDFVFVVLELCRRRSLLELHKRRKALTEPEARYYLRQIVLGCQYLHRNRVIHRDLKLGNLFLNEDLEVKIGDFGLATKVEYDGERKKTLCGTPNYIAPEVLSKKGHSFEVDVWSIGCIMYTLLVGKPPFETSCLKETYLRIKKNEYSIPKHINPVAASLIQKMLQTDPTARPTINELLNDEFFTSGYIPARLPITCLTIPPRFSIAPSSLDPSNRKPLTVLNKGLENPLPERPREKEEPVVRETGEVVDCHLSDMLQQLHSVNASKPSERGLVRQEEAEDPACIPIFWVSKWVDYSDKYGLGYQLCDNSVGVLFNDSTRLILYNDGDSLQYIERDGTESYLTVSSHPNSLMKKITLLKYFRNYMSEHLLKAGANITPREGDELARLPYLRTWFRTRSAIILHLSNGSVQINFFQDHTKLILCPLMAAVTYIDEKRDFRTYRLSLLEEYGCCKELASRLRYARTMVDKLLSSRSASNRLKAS
# BAZ2B block: BAZ2B (human) inhibition. hit rate 4.4% among 360,000. Q9UIF8. AID 504333. Potency, µM (titrated, usually from 114 µM), for the others: at the highest dose activity change, negative = inhibition, usual class: inhibitors. AlphaScreen BAZ2B-H3K14Ac peptide displacement; note: % is set by controls: 0 for no effect and ±100 for the full control effect; nearly all actives have a fitted effect of over 60% in size
#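 AlphaScreen displacement: compounds (up to 110uM) incubated 30 min at room temperature with a preformed 50 nM BAZ2B/50 nM biotinylated H3K14Ac peptide complex in PBS pH 7.4 with Tween-20. Donor and acceptor beads at 10 ug/mL final added, 20 min light-protected before reading.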
# JMJD2A Tudor inh: JMJD2A Tudor domain (human) inhibition | O75164 | hit rate 4.4% among 390,000 | AID 504339 | AlphaScreen JMJD2A-Tudor / H3K4me3 peptide binding | Potency, µM (titrated, usually from 114 µM), for the others: top-dose activity change, negative = inhibition, usual class: inhibitors; note: % is set by controls: 0 for no effect and ±100 for the full control effect; nearly all actives have a fitted effect of over 50% in size
# 12-LOX inh: blocks human arachidonate 12S-lipoxygenase. P18054. purified 12hLO, xylenol orange hydroperoxide absorbance. Potency, µM (titrated, usually from 108 µM), for the others: at the top dose activity change, negative = inhibition, actives largely listed as inhibitors. hit rate 1.1% among 580,000. AID 1671190; note: % is set by controls: 0 for no effect and ±100 for the full control effect
#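 Purified human 12hLO at 150 nM in 25 mM Hepes, 0.01% Triton X-100, pH 7.0, preincubated 15 min at room temperature with compound. Reaction started with 40 uM arachidonic acid, 30 min at room temperature. Hydroperoxide measured by Fe-xylenol orange, 573/405 nm absorbance ratio.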
# G9a inh: blocks human histone lysine methyltransferase G9a; Q96KQ7; G9a H3K9 monomethylation, AlphaScreen, 2 h; Potency, µM (top dose mostly 102 µM), without a hit: at the top dose activity, negative = inhibition, most hits filed as inhibitors; hit rate 8.8% among 350,000; AID 504332; note: % is set by controls: 0 for no effect and ±100 for the full control effect; nearly all actives have a fitted effect of over 75% in size
#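 AlphaScreen detection with an anti-monomethyl H3K9 antibody quantified product after a 2 h room-temperature reaction containing 500 nM biotinylated H3K9 peptide, 20 µM SAM and 20 nM enzyme, which had been preincubated 15 min with compound.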
# The depositor's hits bear a star; u = inconclusive; x = no result given; [ ] = remark or other dose. Shown are actives, neighbours in structure and some others; about 9% of the full set was active somewhere. Calls come from the whole dose curve; as a rule, active = well fitted curve in the direction sought with a large enough effect; inconclusive = small, poorly fitted or top-dose-only effect, or another doubt; inactive = no such curve, though single readings can be large; an effect the other way counts as inactive or inconclusive. Potency is the fitted concentration of half-maximal effect.
SMILES,HP1b chromo inh,PLK1 PBD inh,BAZ2B block,JMJD2A Tudor inh,12-LOX inh,G9a inh
Cc1nc2cnccc2n1C,64%,-6%,-2%,1%,-1%,51%
COc1ccc(Cl)cc1NC(=S)NCCSc1ccc(C)cc1,64%,-3%,29%,11%[57.1 µM],45µM*,2%
Cc1ccc(C(=O)NC(=S)NCC2CCCO2)cc1 (configuration not stated),27%,-1%,-14%[57.1 µM],-2%,10%,9%
CNC(=O)C1CC(=O)N(c2ccc(F)c(Cl)c2)C1 (configuration not stated),17%,-10%,0%,-6%,2%,6%[0.501 µM]
CCOc1cc2[nH]c(=S)n(Cc3ccc(C(=O)NCCCN(CC)CC)cc3)c(=O)c2cc1OCC,-4%,-9%,-17%,u,-13%,35µM*
Clc1ccc2nc(-c3ccccn3)c(Nc3ccc4c(c3)OCO4)n2c1,u,-9%,2.8µM*,2.2µM*,-14%,18%
COc1ccc(C2NN=C(c3ccc(C)cc3)S2)cc1OC (configuration not stated),23%,24µM*,-5%,-4%,-14%,13µM*
COc1ccc(CN[C@@H]2CCC[C@@H](C(=O)N3CCN(C)CC3)CC(=O)N(C)C2)cn1,x,x,x,x,23%[176 µM],x
O=C(O)c1ccccc1C(=O)NNc1ccc(F)cc1,-24%,-15%,-21%,40µM*,u,u
CCC(C)Sc1nc2c(c(=O)[nH]c(=O)n2C)n1Cc1ccccc1Cl (configuration not stated),7%,u,-14%,1%,-1%,25µM*
COc1ccc(Cl)cc1S(=O)(=O)n1nnc2ccccc21,25%,-8%,u,-31%,0%,50µM*
Nc1nc(-c2cccs2)cs1,11%,-23%,-38%,-24%,x,79µM*

# Screening results (PubChem)
